In the supplement of paper PMC10849652:
Targets with a hit are over-represented here; the source holds about 7,900 in all. About 0.6% of all pairs of compound and target were hits. Values without a mark were called inactive.

What follows are targets tested with NC1(c2ccc(-c3nc4ccn5c(=O)[nH]nc5c4cc3-c3ccccc3)cc2)CCC1 (assay: log2 fold change, soluble protein after heating vs DMSO (PISA); higher = thermal stabilisation; K562 cells, 10 uM, 30 min; active = over 0.2 and 3.5 SD of the protein, either way, in both replicates (recomputed)).
How it was run: (§1)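 K562 cells at 2×10^6 cells/mL were given 10 μM compound for 30 min. Aliquots then went through 3 min of heating across 48°C-58°C, were pooled, and were extracted in PBS with 0.5% NP-40 at 4°C, and the supernatant after 21,000xg for 90 min was quantified by TMTpro 16plex LC-MS/MS with channel sums equalised. Thermal stability relative to control samples, from duplicates, is given as log2 fold change.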

Sequence of UniProt P42025 (P42025 whole entry, looked up): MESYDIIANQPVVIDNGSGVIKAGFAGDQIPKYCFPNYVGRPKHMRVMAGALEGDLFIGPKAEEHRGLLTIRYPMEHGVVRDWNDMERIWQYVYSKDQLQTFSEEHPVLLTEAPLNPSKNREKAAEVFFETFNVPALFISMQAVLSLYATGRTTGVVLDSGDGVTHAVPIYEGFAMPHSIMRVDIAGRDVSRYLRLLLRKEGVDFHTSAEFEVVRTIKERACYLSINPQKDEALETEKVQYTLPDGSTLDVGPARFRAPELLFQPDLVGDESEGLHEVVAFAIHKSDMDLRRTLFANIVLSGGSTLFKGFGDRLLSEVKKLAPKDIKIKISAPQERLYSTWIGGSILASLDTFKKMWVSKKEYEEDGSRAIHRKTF
Sequence of UniProt P17707 (P17707 whole entry, looked up): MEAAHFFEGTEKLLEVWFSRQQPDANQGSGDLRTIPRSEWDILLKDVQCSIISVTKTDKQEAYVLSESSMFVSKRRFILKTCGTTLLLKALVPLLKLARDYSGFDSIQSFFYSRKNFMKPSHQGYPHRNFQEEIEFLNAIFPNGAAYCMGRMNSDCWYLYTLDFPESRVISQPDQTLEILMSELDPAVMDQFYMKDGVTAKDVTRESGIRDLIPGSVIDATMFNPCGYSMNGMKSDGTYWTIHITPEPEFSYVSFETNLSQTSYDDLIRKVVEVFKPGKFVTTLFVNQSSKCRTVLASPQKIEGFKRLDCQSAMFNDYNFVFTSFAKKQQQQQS
Sequence of UniProt Q01484 (Q01484 whole entry, looked up): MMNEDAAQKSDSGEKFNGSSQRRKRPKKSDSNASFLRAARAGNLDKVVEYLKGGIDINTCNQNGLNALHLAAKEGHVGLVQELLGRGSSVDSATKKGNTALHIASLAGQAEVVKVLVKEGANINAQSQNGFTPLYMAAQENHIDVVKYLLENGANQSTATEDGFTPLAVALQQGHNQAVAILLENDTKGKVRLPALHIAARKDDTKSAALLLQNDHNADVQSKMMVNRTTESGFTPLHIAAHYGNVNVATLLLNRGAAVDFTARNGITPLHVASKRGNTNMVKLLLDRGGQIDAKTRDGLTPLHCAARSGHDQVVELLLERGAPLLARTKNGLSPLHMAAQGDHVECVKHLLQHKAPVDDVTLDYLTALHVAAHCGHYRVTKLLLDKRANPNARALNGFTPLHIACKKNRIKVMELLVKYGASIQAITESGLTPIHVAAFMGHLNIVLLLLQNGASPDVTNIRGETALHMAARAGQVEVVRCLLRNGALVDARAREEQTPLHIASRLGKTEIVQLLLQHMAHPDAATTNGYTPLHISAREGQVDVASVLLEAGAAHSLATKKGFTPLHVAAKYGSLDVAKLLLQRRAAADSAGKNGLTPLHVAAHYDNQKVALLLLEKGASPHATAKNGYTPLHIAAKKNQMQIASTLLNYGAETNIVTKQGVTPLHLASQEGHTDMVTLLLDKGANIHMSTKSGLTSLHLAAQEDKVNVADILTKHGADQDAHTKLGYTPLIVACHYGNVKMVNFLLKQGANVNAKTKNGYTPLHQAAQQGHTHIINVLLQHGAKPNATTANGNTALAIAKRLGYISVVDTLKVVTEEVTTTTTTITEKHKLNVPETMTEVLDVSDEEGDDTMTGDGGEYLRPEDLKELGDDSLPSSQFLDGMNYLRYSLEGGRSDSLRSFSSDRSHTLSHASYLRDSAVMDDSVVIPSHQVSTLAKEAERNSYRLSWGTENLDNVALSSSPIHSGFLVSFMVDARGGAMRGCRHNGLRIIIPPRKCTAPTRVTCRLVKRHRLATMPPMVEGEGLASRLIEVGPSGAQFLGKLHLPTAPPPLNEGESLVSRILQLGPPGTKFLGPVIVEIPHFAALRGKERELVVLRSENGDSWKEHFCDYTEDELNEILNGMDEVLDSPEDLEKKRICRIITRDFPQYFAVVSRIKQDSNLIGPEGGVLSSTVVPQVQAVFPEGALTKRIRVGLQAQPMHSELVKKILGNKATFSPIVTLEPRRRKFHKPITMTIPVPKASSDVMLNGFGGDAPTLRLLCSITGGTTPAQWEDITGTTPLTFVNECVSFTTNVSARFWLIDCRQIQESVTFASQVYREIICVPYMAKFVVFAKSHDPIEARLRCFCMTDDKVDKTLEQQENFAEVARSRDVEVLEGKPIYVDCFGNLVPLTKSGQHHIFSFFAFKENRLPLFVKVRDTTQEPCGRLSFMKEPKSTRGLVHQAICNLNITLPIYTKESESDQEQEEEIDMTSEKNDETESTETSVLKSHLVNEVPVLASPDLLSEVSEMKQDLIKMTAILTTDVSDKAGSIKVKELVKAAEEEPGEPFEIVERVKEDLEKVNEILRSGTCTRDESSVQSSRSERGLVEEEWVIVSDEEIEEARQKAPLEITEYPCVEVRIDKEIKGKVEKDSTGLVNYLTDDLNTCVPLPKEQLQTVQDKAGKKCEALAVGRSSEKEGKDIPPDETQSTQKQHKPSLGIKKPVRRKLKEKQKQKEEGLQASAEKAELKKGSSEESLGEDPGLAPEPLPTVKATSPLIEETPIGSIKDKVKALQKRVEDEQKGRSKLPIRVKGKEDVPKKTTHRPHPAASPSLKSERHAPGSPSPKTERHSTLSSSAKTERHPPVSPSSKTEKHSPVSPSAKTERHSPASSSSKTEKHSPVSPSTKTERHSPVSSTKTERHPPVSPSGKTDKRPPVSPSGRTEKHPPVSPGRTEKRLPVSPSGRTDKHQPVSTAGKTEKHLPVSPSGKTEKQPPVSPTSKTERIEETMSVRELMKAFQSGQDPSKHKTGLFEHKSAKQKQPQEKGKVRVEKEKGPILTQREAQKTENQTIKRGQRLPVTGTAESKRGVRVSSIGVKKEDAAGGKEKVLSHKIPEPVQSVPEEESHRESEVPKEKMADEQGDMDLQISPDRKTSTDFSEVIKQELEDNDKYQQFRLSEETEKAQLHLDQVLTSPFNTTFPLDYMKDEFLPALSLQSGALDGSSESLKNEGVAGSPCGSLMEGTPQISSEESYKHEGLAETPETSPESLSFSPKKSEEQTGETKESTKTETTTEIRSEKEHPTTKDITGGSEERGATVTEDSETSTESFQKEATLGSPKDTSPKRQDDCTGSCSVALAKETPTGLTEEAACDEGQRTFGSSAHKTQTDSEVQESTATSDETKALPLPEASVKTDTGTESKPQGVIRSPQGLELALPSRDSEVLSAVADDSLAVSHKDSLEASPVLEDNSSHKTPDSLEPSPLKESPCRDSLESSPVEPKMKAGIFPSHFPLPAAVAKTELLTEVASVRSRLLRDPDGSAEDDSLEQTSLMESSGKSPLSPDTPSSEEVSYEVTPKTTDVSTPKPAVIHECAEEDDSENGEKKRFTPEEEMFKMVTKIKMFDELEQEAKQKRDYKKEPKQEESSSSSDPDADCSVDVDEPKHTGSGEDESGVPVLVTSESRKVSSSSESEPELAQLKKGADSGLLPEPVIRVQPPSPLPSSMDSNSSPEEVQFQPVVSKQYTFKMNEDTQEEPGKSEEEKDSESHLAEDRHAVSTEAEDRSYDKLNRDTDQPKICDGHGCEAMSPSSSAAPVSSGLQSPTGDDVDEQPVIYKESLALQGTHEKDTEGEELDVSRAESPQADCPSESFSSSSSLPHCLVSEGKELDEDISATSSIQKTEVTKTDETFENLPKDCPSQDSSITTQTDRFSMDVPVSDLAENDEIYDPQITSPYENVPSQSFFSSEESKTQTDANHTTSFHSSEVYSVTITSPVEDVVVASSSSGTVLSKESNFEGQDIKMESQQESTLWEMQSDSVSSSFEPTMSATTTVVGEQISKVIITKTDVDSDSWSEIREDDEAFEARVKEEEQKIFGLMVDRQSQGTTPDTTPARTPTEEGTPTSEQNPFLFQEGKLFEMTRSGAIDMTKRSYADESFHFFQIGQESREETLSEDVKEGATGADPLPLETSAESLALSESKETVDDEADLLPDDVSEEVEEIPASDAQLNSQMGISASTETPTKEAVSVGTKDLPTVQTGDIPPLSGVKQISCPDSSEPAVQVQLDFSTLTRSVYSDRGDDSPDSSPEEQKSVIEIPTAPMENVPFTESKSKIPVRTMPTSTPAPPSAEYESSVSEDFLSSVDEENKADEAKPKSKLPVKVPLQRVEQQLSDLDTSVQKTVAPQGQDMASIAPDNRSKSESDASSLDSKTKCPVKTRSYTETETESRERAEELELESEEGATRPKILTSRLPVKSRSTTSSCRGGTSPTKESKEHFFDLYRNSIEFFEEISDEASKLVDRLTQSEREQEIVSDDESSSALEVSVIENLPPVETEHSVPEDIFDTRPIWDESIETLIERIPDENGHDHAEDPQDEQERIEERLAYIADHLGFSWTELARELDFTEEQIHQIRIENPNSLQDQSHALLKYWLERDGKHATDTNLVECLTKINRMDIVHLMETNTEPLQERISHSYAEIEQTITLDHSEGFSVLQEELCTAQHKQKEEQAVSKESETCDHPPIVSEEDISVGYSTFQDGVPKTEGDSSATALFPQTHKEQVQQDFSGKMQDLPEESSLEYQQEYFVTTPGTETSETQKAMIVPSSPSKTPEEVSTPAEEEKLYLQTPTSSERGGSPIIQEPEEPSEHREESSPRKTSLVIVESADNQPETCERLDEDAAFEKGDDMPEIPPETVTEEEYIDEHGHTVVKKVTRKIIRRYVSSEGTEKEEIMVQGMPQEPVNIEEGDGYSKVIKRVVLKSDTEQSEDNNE
Sequence of UniProt Q8N6T3 (Q8N6T3 whole entry, looked up): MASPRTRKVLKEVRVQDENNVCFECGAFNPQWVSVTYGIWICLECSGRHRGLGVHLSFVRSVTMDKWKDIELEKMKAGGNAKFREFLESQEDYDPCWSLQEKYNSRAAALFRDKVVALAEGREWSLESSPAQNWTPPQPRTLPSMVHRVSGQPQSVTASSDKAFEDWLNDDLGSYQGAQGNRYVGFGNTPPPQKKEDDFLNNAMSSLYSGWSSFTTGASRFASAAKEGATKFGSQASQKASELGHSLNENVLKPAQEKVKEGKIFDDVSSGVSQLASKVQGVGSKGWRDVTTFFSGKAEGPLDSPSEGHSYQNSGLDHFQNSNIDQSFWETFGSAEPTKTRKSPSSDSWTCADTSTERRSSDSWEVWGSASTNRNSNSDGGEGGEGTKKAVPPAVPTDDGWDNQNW

In order of rising log2 fold change:
1. APOH (UniProt P02749)  -0.414
2. ANK2 (UniProt Q01484)  -0.183
3. ACSL6 isoform 1 (UniProt Q9UKU0)  -0.152
4. B4GALNT1 (UniProt Q00973)  -0.093
5. APH1A (UniProt Q96BI3)  -0.075
6. AMD1 (UniProt P17707)  -0.074
7. ARFGAP1 (UniProt Q8N6T3)  -0.073
8. ACTR1B (UniProt P42025)  -0.003
9. BCLAF1 (UniProt Q9NYF8)  0.003
10. ARGLU1 (UniProt Q9NWB6)  0.168

With AUP1 (UniProt Q9Y679) the log2 fold change was -0.236 (active).

Each target was assayed with NCC(=O)Nc1ccc(-n2nc(C(F)(F)F)cc2-c2ccc3c(ccc4ccccc43)c2)cc1 in the same assay as above.
How it was run: as §1

In order of falling log2 fold change:
1. ACTBL2 (UniProt Q562R1)  0.239
2. ATF1 (UniProt P18846)  0.127
3. BRD3 (UniProt Q15059)  0.119
4. B4GALNT1 (UniProt Q00973)  0.092
5. APOH (UniProt P02749)  0.065
6. BCLAF1 (UniProt Q9NYF8)  0.064
7. ARRDC1 (UniProt Q8N5I2)  0.057
8. ATOX1 (UniProt O00244)  0.03
9. AIP (UniProt O00170)  0.018
10. ABHD11 (UniProt Q8NFV4)  0.016
11. BSCL2 isoform 4 (UniProt Q96G97)  0.007
12. ARL3 (UniProt P36405)  0.006
13. ACTR1B (UniProt P42025)  0.004
14. AP2M1 (UniProt Q96CW1)  -0.003
15. ATXN3 isoform 1 (UniProt P54252)  -0.019
16. ADAM15 (UniProt Q13444)  -0.024
17. AFDN isoform 5 (UniProt P55196)  -0.025
18. ATRN (UniProt O75882)  -0.031
19. ASB6 (UniProt Q9NWX5)  -0.032
20. ARFGAP1 (UniProt Q8N6T3)  -0.052
21. ADAMTS5 (UniProt Q9UNA0)  -0.071
22. ARGLU1 (UniProt Q9NWB6)  -0.08
23. ALG14 (UniProt Q96F25)  -0.081
24. BRIP1 (UniProt Q9BX63)  -0.099
25. AUP1 (UniProt Q9Y679)  -0.107
26. ARHGAP25 isoform 4 (UniProt P42331)  -0.127
27. AMD1 (UniProt P17707)  -0.149
28. ATP7B (UniProt P35670)  -0.15
29. ANK2 (UniProt Q01484)  -0.16
30. AASDH (UniProt Q4L235)  -0.166
31. ACSL6 isoform 1 (UniProt Q9UKU0)  -0.174
32. ACP1 (UniProt P24666)  -0.199

ADPRH (UniProt P54922) was tested, and the log2 fold change was -0.623 (active).
For APH1A (UniProt Q96BI3), the log2 fold change was 0.303 (active).
